Measurements taken from PubChem BioAssay.
Entries with a potency or affinity are not part of this list. Calls of active or inactive are those of the source. Unless noted, no cut-off is given here; in the data, nearly all actives have IC50 up to about 0.98 µM.

Target: Calcium-dependent protein kinase 1 (Plasmodium falciparum (isolate 3D7)) (UniProt P62344)
Assay: PfCDPK1 kinase inhibitors, biochemical, TCAMS library (AID 1159585);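 note: inhibitors leave more ATP so luminescence rises with inhibition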
Conditions: recombinant PfCDPK1, Kinase-Glo ATP depletion luminescence

Sequence of Calcium-dependent protein kinase 1 (Plasmodium falciparum (isolate 3D7)) (P62344 whole entry, looked up): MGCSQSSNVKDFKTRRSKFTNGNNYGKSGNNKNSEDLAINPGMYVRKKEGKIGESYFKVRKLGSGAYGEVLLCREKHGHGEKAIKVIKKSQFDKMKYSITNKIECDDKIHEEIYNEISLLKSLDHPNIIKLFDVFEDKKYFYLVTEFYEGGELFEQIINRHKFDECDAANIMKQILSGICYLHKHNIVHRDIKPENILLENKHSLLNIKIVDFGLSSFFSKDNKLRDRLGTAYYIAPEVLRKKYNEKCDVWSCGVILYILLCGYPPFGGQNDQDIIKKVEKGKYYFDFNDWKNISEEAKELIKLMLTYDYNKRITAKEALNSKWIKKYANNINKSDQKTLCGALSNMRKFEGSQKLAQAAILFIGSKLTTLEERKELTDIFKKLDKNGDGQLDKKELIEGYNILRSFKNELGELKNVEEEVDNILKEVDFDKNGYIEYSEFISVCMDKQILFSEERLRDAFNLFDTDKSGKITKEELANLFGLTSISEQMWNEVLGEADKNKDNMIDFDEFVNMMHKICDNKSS

outcome, inactive:
Cc1nc(-c2nc(NCc3ccncc3)ncc2-c2ccsc2)sc1C, CN(Cc1ccccc1)C1CCN(c2cc(NC(=O)c3cccc(F)c3)ccn2)CC1, FC(F)(F)c1ccc2nc(-c3ccc(-c4cccc(CN5CCC(CCN6CCCCC6)CC5)c4)cc3)[nH]c2c1, COCCCNC(=O)C1CCN(C(c2ccc(Cl)cc2)c2ccc(Cl)cc2)CC1, NOCCCOc1ccccc1, Cc1ccc(-c2ccc(NC(=O)N3CCc4cc(Br)c(N5CCN(C)CC5)cc43)cc2)cn1, CCC(C)(C)c1ccc(OCCCC(=O)Nc2ccc(Cl)c([N+](=O)[O-])c2)c(C(C)(C)CC)c1, C=C(C)C1CC=C(CN2CCC(N3CCc4cc(NC(=O)c5cc(C)on5)ccc43)C2)CC1 (stereo not drawn), NC(=O)c1ccsc1NC(=O)CNC(c1ccc(F)cc1)c1cccs1 (stereo not drawn), COc1ccc(NC(=O)Nc2ccc(-c3ccncc3)c(C(F)(F)F)c2)cc1N1CCN(C)CC1, Nc1nc(N)c2c(CCc3ccc(Cl)c(Cl)c3)cccc2n1, CC(C)(C)c1ccc(CNCC(C)(C)c2nc(-c3ccc(Cl)c(O)c3)c(-c3ccnc(N)n3)[nH]2)cc1, COc1ccc(Nc2nccc(-c3ccc(NC(=O)c4cc5cc(F)ccc5[nH]4)cc3)n2)cc1, CC(C)N(Cc1ccc(-c2ccc(C(F)(F)F)cc2)cc1)C(=O)Cn1c(CCc2cccc(F)c2F)cc(=O)c2ccc(CCCN3CCCCC3)cc21, O=C(Nc1cccc(CN2CCCN(Cc3ccc(O)cc3)CC2)c1)c1cc2ccccc2s1, O=C(Nc1ccc(OC2CCN(Cc3ccccc3)CC2)c(Cl)c1)c1ccc(F)cc1, CCN(CC)CCNc1ccnc2[nH]c3ccc(I)cc3c12, CN(C)c1nc2cc(-n3cnc4cc(-c5ccc(Cl)cc5)sc4c3=O)ccc2n1CCCN1CCCC1, Cc1[nH]c2ccccc2c(=O)c1Br, O=C(/C=C/c1ccc(Cl)c(Cl)c1)NCCCCCCN1CCN(C(=O)Nc2cccc(Cl)c2)CC1, Cc1cccc2[nH]c(-c3ccc(-c4cccc(CN5CCN(c6ccncc6)CC5)c4)cc3)nc12, CCCCc1cc(N2CCC(NC(C)=O)C2)nc(Nc2ccc(C)cc2)n1 (stereo not drawn), CCOC(=O)CNC(=O)N(CCN(Cc1ccccc1)C(=O)NCC(=O)OCC)Cc1ccccc1, Cc1cccc2[nH]c(-c3cc(-c4cccc(Cl)c4)cnc3N)nc12, c1ccc(-c2ccc(-c3csc(Nc4ccncc4)n3)cc2)cc1, CC(C)N(CCOc1ccc2c(c1)N(C(=O)Nc1ccc(Cl)c(Cl)c1)CC2)C(C)C, Cn1c(/C=C/C(=O)NC2CCC(CCN3CCc4ccc(C#N)cc4CC3)CC2)cc2ccccc21 (stereo not drawn), Cc1ccc(NC(=O)c2ccc3ncccc3c2)cc1OC1CCN(Cc2ccc(F)cc2)C1 (stereo not drawn), CCc1nc(N)nc(N)c1-c1ccc(F)cc1, Cc1cc(NCCC(=O)NCCOc2ccccc2)nc(NCCOc2ccccc2)n1, CCNc1cc(C)nc(Nc2ccccc2)n1, Cc1cc(N(C)CCCN2CCCCC2)nc(Nc2ccc(Cl)cc2)n1, CC(C)(C)Oc1ccc(CC2NC3(C(=O)N(Cc4ccc(C(C)(C)C)cc4)c4ccccc43)C3C(=O)N(c4ccc(Br)cc4)C(=O)C23)cc1 (stereo not drawn), Cc1ccc2[nH]c(C3CCCNC3)c(-c3ccncc3)c2c1 (stereo not drawn), Cn1nc(-c2cccc(CNC3CCc4ccccc43)c2)c2cnc(NCCCN3CCCC3)nc21 (stereo not drawn), Cc1ccc2c(c1)c(-c1ccccc1)c(-c1ccccc1)n2CC(O)CN1CCN(CC=Cc2ccccc2)CC1 (stereo not drawn), O=C(CCN1CCCCC1)Nc1ccc(Nc2nccc(NCC(O)c3ccccc3)n2)cc1 (stereo not drawn), CCc1ccc(N2C(=O)C3C(Cc4ccc(OC(C)(C)C)cc4)NC4(C(=O)N(Cc5ccccc5)c5ccc(F)cc54)C3C2=O)cc1 (stereo not drawn), CCC[C@@H]([C@@H](CC1CCCCC1)C(=O)N[C@H](C(=O)Nc1nccs1)[C@H](C)O)N(O)C=O

Target: Plasmodium falciparum protein kinase 6 (PK6, PF3D7_1337100) (UniProt Q8IDW1)
Assay: PfPK6 kinase inhibitors, biochemical, TCAMS library (AID 1159586; call rule not given here)
Conditions: recombinant PfPK6, Kinase-Glo ATP depletion luminescence

Sequence of Plasmodium falciparum protein kinase 6 (PK6, PF3D7_1337100) (Q8IDW1 1-305): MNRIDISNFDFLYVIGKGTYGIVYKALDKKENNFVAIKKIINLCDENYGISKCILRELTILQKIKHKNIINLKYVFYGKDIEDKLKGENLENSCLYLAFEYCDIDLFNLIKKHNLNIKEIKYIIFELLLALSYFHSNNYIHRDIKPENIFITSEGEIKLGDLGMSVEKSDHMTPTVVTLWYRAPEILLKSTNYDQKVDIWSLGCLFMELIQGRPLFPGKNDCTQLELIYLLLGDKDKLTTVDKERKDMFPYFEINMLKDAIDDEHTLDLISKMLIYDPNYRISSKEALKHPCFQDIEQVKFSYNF

outcome, inactive:
Cc1nc(-c2nc(NCc3ccncc3)ncc2-c2ccsc2)sc1C, CN(Cc1ccccc1)C1CCN(c2cc(NC(=O)c3cccc(F)c3)ccn2)CC1, FC(F)(F)c1ccc2nc(-c3ccc(-c4cccc(CN5CCC(CCN6CCCCC6)CC5)c4)cc3)[nH]c2c1, COCCCNC(=O)C1CCN(C(c2ccc(Cl)cc2)c2ccc(Cl)cc2)CC1, NOCCCOc1ccccc1, Cc1ccc(-c2ccc(NC(=O)N3CCc4cc(Br)c(N5CCN(C)CC5)cc43)cc2)cn1, CCC(C)(C)c1ccc(OCCCC(=O)Nc2ccc(Cl)c([N+](=O)[O-])c2)c(C(C)(C)CC)c1, C=C(C)C1CC=C(CN2CCC(N3CCc4cc(NC(=O)c5cc(C)on5)ccc43)C2)CC1 (stereo not drawn), NC(=O)c1ccsc1NC(=O)CNC(c1ccc(F)cc1)c1cccs1 (stereo not drawn), COc1ccc(NC(=O)Nc2ccc(-c3ccncc3)c(C(F)(F)F)c2)cc1N1CCN(C)CC1, Nc1nc(N)c2c(CCc3ccc(Cl)c(Cl)c3)cccc2n1, CC(C)(C)c1ccc(CNCC(C)(C)c2nc(-c3ccc(Cl)c(O)c3)c(-c3ccnc(N)n3)[nH]2)cc1, COc1ccc(Nc2nccc(-c3ccc(NC(=O)c4cc5cc(F)ccc5[nH]4)cc3)n2)cc1, CC(C)N(Cc1ccc(-c2ccc(C(F)(F)F)cc2)cc1)C(=O)Cn1c(CCc2cccc(F)c2F)cc(=O)c2ccc(CCCN3CCCCC3)cc21, O=C(Nc1cccc(CN2CCCN(Cc3ccc(O)cc3)CC2)c1)c1cc2ccccc2s1, O=C(Nc1ccc(OC2CCN(Cc3ccccc3)CC2)c(Cl)c1)c1ccc(F)cc1, CCN(CC)CCNc1ccnc2[nH]c3ccc(I)cc3c12, CN(C)c1nc2cc(-n3cnc4cc(-c5ccc(Cl)cc5)sc4c3=O)ccc2n1CCCN1CCCC1, Cc1[nH]c2ccccc2c(=O)c1Br, O=C(/C=C/c1ccc(Cl)c(Cl)c1)NCCCCCCN1CCN(C(=O)Nc2cccc(Cl)c2)CC1, Cc1cccc2[nH]c(-c3ccc(-c4cccc(CN5CCN(c6ccncc6)CC5)c4)cc3)nc12, CCCCc1cc(N2CCC(NC(C)=O)C2)nc(Nc2ccc(C)cc2)n1 (stereo not drawn), CCOC(=O)CNC(=O)N(CCN(Cc1ccccc1)C(=O)NCC(=O)OCC)Cc1ccccc1, Cc1cccc2[nH]c(-c3cc(-c4cccc(Cl)c4)cnc3N)nc12, c1ccc(-c2ccc(-c3csc(Nc4ccncc4)n3)cc2)cc1, CC(C)N(CCOc1ccc2c(c1)N(C(=O)Nc1ccc(Cl)c(Cl)c1)CC2)C(C)C, Cn1c(/C=C/C(=O)NC2CCC(CCN3CCc4ccc(C#N)cc4CC3)CC2)cc2ccccc21 (stereo not drawn), Cc1ccc(NC(=O)c2ccc3ncccc3c2)cc1OC1CCN(Cc2ccc(F)cc2)C1 (stereo not drawn), CCc1nc(N)nc(N)c1-c1ccc(F)cc1, Cc1cc(NCCC(=O)NCCOc2ccccc2)nc(NCCOc2ccccc2)n1, CCNc1cc(C)nc(Nc2ccccc2)n1, Cc1cc(N(C)CCCN2CCCCC2)nc(Nc2ccc(Cl)cc2)n1, CC(C)(C)Oc1ccc(CC2NC3(C(=O)N(Cc4ccc(C(C)(C)C)cc4)c4ccccc43)C3C(=O)N(c4ccc(Br)cc4)C(=O)C23)cc1 (stereo not drawn), Cc1ccc2[nH]c(C3CCCNC3)c(-c3ccncc3)c2c1 (stereo not drawn), Cn1nc(-c2cccc(CNC3CCc4ccccc43)c2)c2cnc(NCCCN3CCCC3)nc21 (stereo not drawn), Cc1ccc2c(c1)c(-c1ccccc1)c(-c1ccccc1)n2CC(O)CN1CCN(CC=Cc2ccccc2)CC1 (stereo not drawn), O=C(CCN1CCCCC1)Nc1ccc(Nc2nccc(NCC(O)c3ccccc3)n2)cc1 (stereo not drawn), CCc1ccc(N2C(=O)C3C(Cc4ccc(OC(C)(C)C)cc4)NC4(C(=O)N(Cc5ccccc5)c5ccc(F)cc54)C3C2=O)cc1 (stereo not drawn), CCC[C@@H]([C@@H](CC1CCCCC1)C(=O)N[C@H](C(=O)Nc1nccs1)[C@H](C)O)N(O)C=O
